Measurements published in PubChem BioAssay.

Tests used:
[1] = system: Human papillomavirus type 1a protein E7 (residues 44-93); experiment: small molecules binding HPV E7 44-93 – biochemical, small-molecule microarray, residues 44-93, 635 nm fluorescence, primary screen (AID 1108); conditions: fluorescence 635 nm, higher = more signal;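 further: E7 fragment applied at 1 µg/mL in TBST for 1 h at 4 C; score combines spot fluorescence with its signal to noise ratio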
[2] = hepatitis C replication reporter changes, two-sided – Huh7 cells, luciferase reporter, HCV replication inhibitor project, primary screen (AID 1109); conditions: Huh7 HCV replicon luciferase reporter, 48 h; higher = more signal;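 further: huh7 hepatoma cells harbouring a luciferase neomycin HCV replicon reporter; luciferase luminescence as measure of HCV replicon replication; test concentration not given here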
[3] = target: Left-right determination factor 2 (Homo sapiens) (UniProt O00292); experiment: small molecules binding LEFTY2 protein – biochemical, small-molecule microarray, 635 nm fluorescence scan, primary screen (AID 1110); conditions: higher = more signal
[4] = target: Calmodulin-1 (Homo sapiens) (UniProt P0DP23); experiment: small molecules binding calmodulin-1 with EGTA – biochemical, small-molecule microarray, Cy5-labelled CALM1, profiling panel (AID 1111); conditions: Cy5-CALM1 binding fluorescence, higher = more signal;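 further: labelled calmodulin applied in Tris saline Tween buffer holding calcium plus EGTA and DTT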
[5] = target: Calmodulin-1 (Homo sapiens) (UniProt P0DP23); experiment: small molecules binding Ca-loaded calmodulin-1 – biochemical, small-molecule microarray, Cy5-labelled CALM1, plus calcium, artefact control for SMM control-protein annotation, profiling panel (AID 1112); conditions: Cy5-CALM1 binding fluorescence, higher = more signal;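 further: score merges spot fluorescence with signal to noise from triplicate slides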
[6] = probe aWnt5a binding to arrayed compounds – biochemical, biotinylated probe, 635/667 nm fluorescence, primary screen (AID 1113); conditions: small-molecule microarray, higher = more signal;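 further: score merges 667 nm fluorescence intensity with signal-to-noise per printed feature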
[7] = probe aShh binding to arrayed compounds – biochemical, biotinylated probe, 635/667 nm fluorescence, primary screen (AID 1114); conditions: small-molecule microarray, higher = more signal;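 further: probe is biotin-labelled aShh protein from a stem cell growth factor screen; measures binding of labelled protein to compounds printed on the slide; score merges feature fluorescence at 667 nm with signal-to-noise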
[8] = probe aNog binding to arrayed compounds – biochemical, biotinylated probe, 635/667 nm fluorescence, primary screen (AID 1115); conditions: small-molecule microarray, higher = more signal;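 further: probe is biotinylated aNog protein used at 0.15 µg/mL for 1 h at 4 C; z-score combines 667 nm fluorescence of each spot with its signal to noise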
[9] = target: Torsin-1A-interacting protein 1 (Homo sapiens) (UniProt Q5JTV8); experiment: compound microarray binding of lysate hLAP1 – cell lysate, small-molecule microarray, COS7 lysate, 635/667 nm fluorescence, primary screen (AID 1116); conditions: 635 nm fluorescence, higher = more signal
[10] = target: Alpha-bungarotoxin (Bungarus multicinctus) (UniProt P60615); experiment: compounds binding labelled alpha-BTX control protein – biochemical, small-molecule microarray, Alexa647 label, 635/667 nm fluorescence, artefact control for SMM control protein annotation, profiling panel (AID 1117); conditions: alpha-BTX-A647 binding fluorescence, higher = more signal
Alpha-bungarotoxin (Bungarus multicinctus), sequence (P60615 whole entry, looked up): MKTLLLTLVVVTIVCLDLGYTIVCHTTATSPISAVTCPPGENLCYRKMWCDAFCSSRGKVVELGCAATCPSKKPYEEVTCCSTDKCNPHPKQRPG

Torsin-1A-interacting protein 1 (Homo sapiens), sequence (Q5JTV8 whole entry, looked up): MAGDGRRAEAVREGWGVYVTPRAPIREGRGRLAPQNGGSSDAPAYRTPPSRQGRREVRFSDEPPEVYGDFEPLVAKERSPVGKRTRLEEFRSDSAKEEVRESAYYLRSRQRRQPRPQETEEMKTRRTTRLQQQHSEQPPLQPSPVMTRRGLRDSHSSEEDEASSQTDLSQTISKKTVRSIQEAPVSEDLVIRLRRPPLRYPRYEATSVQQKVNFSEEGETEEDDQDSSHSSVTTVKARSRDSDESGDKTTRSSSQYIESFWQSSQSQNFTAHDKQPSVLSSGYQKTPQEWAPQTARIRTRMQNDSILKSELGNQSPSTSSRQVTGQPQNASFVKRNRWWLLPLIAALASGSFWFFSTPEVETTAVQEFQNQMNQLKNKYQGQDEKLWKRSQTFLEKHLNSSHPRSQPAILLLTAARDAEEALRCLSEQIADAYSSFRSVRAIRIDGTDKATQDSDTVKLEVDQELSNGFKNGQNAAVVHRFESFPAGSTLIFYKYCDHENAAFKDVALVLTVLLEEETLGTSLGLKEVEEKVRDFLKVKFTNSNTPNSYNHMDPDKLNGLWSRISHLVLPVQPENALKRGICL
Left-right determination factor 2 (Homo sapiens), sequence (O00292 whole entry, looked up): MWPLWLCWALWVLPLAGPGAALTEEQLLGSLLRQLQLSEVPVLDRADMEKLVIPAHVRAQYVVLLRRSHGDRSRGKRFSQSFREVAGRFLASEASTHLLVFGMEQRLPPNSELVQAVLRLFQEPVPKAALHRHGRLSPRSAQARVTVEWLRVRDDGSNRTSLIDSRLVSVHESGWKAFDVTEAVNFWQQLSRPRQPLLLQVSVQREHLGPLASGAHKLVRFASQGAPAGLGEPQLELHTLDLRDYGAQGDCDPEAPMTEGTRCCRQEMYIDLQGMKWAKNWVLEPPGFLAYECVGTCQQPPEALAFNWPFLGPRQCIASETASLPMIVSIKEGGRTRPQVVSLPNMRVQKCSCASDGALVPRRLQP

| Structure (SMILES) | composite z-score [1] | z-score [2] | composite z-score [3] | composite z-score [4] | composite z-score [5] | composite z-score [6] | composite z-score [7] | composite z-score [8] | composite z-score [9] | composite z-score [10] |
| --- | --- | --- | --- | --- | --- | --- | --- | --- | --- | --- |
| COc1ccc(CCNC(=O)[C@@]2(Sc3ccc(C)cc3)CC(=O)N(Cc3ccccc3C(F)(F)F)[C@@H]2c2ccc(CO)cc2I)cc1 | 0.497 | -2.42 | -1.5 | 0.138 | 0.14 | -0.0792 | -0.0849 | 0.924 | 0.357 | 1.73 |
| COCC(=C=CC[C@H](O)c1ccc(OCCO)cc1)CCO | 0.364 | -0.794 | 0.774 | -0.31 | -0.618 | -0.0239 | -0.138 | -0.0898 | 1.6 | -0.829 |
| C=C(COC)/C(=C/C[C@H](OC(=O)c1ccncc1)c1ccccc1OCCO)c1cc(C(=O)OC)ccc1OC | 1.43 | -2.76 | 0.753 | -0.191 | -0.59 | -0.0687 | -0.494 | -0.145 | -0.353 | 0.251 |
| CCOC(=O)C[C@H]1[C@H](OC(=O)c2ccc(C(=O)c3ccccc3)cc2)[C@@H](NC(=O)c2ccc(-c3ccccc3)cc2)c2cc(OCCCO)ccc2N1C(=O)Cc1ccc(OC)cc1 | 0.625 | -0.751 | 0.176 | 0.439 | -0.122 | -0.0236 | -0.214 | -0.468 | 0.759 | 0.355 |
| CCCC=C(CCC)[C@@H](NS(=O)(=O)CC12CCC(CC1=O)C2(C)C)c1ccc(C(=O)OC)cc1 (stereo not given in full) | 1.33 | -0.197 | 0.306 | -0.057 | -0.654 | -0.165 | -0.373 | -0.289 | 0.159 | -0.362 |
| O=C(NCCN1CCOCC1)[C@@H]1c2ccccc2C(=O)N(C2Cc3ccccc3C2)[C@H]1c1ccc(CO)cc1 | 1.4 | -1.42 | -1.57 | -0.472 | -0.301 | -0.23 | -0.13 | -0.447 | 0.554 | 0.776 |
| O=C1C2C=CC(C(O)c3ccco3)N(Nc3ccccc3F)C2C(=O)N1c1ccccc1 (stereo not given) | 0.761 | -0.137 | -0.46 | 0.175 | -0.0085 | 0.115 | 0.184 | 0.742 | 0.942 | 0.25 |
| CCCC=C(CCC)[C@@H](NP(=O)(c1ccccc1)c1ccccc1)c1ccc(-c2ccccc2)cc1 | 1.23 | -2.72 | 0.53 | 0.877 | 0.796 | 0.328 | 0.972 | 1.35 | 0.946 | 1.3 |
| CC[C@@H]1C=C(C(=O)O)[C@H](c2ccc(C#N)cc2)N1S(=O)(=O)c1ccc(C)cc1 | 0.458 | -0.651 | 0.635 | 1.45 | -0.0241 | 0.0136 | -0.0324 | 0.598 | 2.47 | 0.62 |
